PubChem BioAssay (NCI)
“And” between values parts separate entries of the source, which are not always exact repeats. Equal values may be shown once. Compounds without any hit were thinned out: in the full panel of roughly 83,000, 20% have a hit.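 How to read the values: 0–100, growth inhibition (40 = 60% inhibited); 0, no net growth; -100 to 0, cell death (-40 = 40% of starting cells died; -100 = all dead).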 A number with no mark means an inactive call. The source made the active and inactive calls. How the source made its calls: active means growth percent below 10; inactive means the rest.

system: MDA-MB-468 breast; experiment: NCI-60 one-dose screen, 48 h (100 = growth as untreated, 0 = no growth, -100 = all killed); conditions: 10 µM unless noted

Structure (SMILES) | growth
CCOC(OCC)C(=O)c1ccccc1 | 102%
Cc1ccc(S(=O)(=O)N2CCc3ccccc3CC2)cc1 | -4.8% (active)
CCOC(=O)c1c(C)[nH]c2ccc(O)cc12 | 102%
CCOC(=O)c1c(Nc2ccccc2)nn2c(N)c(C#N)c(-c3ccc(OC)cc3)nc12 | 73.1%
O=C(O)CCC(=O)Nc1nnc(-c2ccccc2)s1 | 116%
COc1ccc(CCn2cnn3c(=O)c4ccccc4nc3c2=O)cc1OC | 93.5% and 94.3%
COc1cc(Cl)cc(-c2nn(C(=O)NS(=O)(=O)c3ccc(Cl)cc3)cc2-c2ccncc2)c1 | 83.7%
O=C1NC(=O)/C(=C/c2ccc3nccc(-c4ccncc4)c3c2)S1 | -49.2% (active)
Cc1ccc2c(c1)c(-c1nc(-c3c[nH]c4ncccc34)cs1)cn2C | -2.68% (active)
O=C(Nc1cc(Cl)ccc1O)c1ccc(Nc2ccnc(C(F)(F)F)c2)cc1 | 58.7%
O=C1C[C@H](c2ccccc2)[C@H](c2ccccc2)C1 | 99.2%
Nc1ccn(C2CC(O)C(CO)O2)c(=O)n1 (stereo not given) | 103%
CN1CCN(c2ccc(Nc3nc(NCCCNS(=O)(=O)c4ccc(C(F)(F)F)cc4)c4sccc4n3)cc2)CC1 | -80.9% (active)
Cc1cc(=O)oc2cc(OCCCOc3ccc(/C=C/C(=O)Nc4ccc(Br)cc4)cc3)ccc12 | 75.9%
c1ccc(CN2COc3c(ccc4c3OCN(Cc3ccccc3)C4)C2)cc1 | 0.865% (active)
Nc1cccc(S(=O)(=O)c2cccc(N)c2)c1 | 119%
CCCCCCCCCCCCCCCC(=O)O[C@@H]1[C@@H](O)[C@@H](O)C([C@H](NC(=O)[C@@H]2C[C@@H](CCC)CN2C)[C@H](C)Cl)O[C@@H]1SC (stereo not given in full) | 97.9%
Cc1cc(-c2ccc(N=Nc3c(S(=O)(=O)O)cc4cc(S(=O)(=O)O)cc(O)c4c3O)c(C)c2)ccc1N=Nc1c(S(=O)(=O)O)cc2cc(S(=O)(=O)O)cc(O)c2c1O | 109%
Cc1ccc(C(=O)c2ccc(C)cc2)cc1 | 91%
COC(=O)CCC/C=C\C[C@H]1C=CC(=O)/C1=C/C[C@@H](O)C/C=C\CC(F)(F)F | -6.29% (active)

Structure (SMILES) | growth
NC(=O)NO | 109%
COc1ccc(/C=N/C2=C(C#N)C(c3ccc(OC)cc3)c3ccc4ccccc4c3O2)cc1 (stereo not given) | 38.2%
CCc1ccc(C2=C/C(=C/c3ccc(Cl)cc3)C(=O)N2CCc2ccc(S(N)(=O)=O)cc2)cc1 | 13.5%
O=C(Nc1ccc(F)cc1)c1cc([N+](=O)[O-])ccc1O | 56.3%
c1ccc(-c2ccc(-c3ccccc3)[nH]2)cc1 | 70.1%
CCOP(=O)(OCC)OC[C@]12CCC(C)(C)C=C1[C@H]1CC[C@@H]3[C@@]4(C)CC[C@H](OP(=O)(OCC)OCC)C(C)(C)[C@@H]4CC[C@@]3(C)[C@]1(C)CC2 | -16.8% (active)
Fc1ccc2[nH]cc(-c3nc(-c4c[nH]c5ccncc45)cs3)c2c1 | -65.6% (active)
O=C1Nc2ccc(Br)cc2C1=N/C=c1\[nH]c(=O)/c(=C/c2ccc(Cl)cc2)s1 | 86.6%
Cn1c(SCC(=O)c2ccco2)nc2ccccc2c1=O | 5.9% (active)
C=C(C)[C@@H]1CC[C@]2(C=O)CC[C@]3(C)[C@H](CC[C@@H]4[C@@]5(C)CCCNC(C)(C)[C@@H]5CC[C@]43C)[C@@H]12 | 64.6%
CC[C@]12C=CCN3CC[C@]4(C(=C(C(=O)OC)C1)Nc1cc5c(cc14)[C@@H]1[C@H](O5)[C@@H](O)[C@@]4(CC)CC(C(=O)OC)=C5Nc6cc(OC)ccc6[C@@]56CCN1[C@@H]46)[C@@H]32 | -36.8% (active)
CCCCCC(/C=N\NC(=S)N/N=C/C(=C/c1ccccc1)CCCCC)=C\c1ccccc1 | 47.4%
N=C(N)c1ccc(-c2ccc(-c3ccccc3)o2)o1 | 14.3%
COC(=O)/C(CCC=C(C)C)=C1\[C@@H](OC(C)=O)C[C@@]2(C)[C@H]1CC(=O)[C@H]1[C@@]3(C)CC[C@H](NCc4ccccc4)[C@@H](C)[C@@H]3CC[C@@]12C | 87.2%
O=CCCCC(O)C=O (stereo not given) | 98.9%
CNc1ccc(CSc2ccc(Cl)cc2)cc1 | 78.5%
N#C/C(=C\c1cccc2cnccc12)n1nnc2cccc(F)c21 | 31.9%
Clc1ccc(Nc2ncnc3c2sc2ncccc23)cc1 | 23%
CCOc1ccccc1-n1c(CN2CCN(C(=O)COc3ccc(CNCCCCCCN4C5CCCC4CC(OC(=O)Nc4cc(C)ccc4OC)C5)cc3)CC2)nc2ccccc2c1=O (stereo not given) | -79.1% (active)
Nc1nc(=O)n([C@H]2CC=C(CO)O2)cc1F | 106%
